# Reference: PMC13541613, “GHT-SELEX demonstrates unexpectedly high intrinsic sequence specificity and complex DNA binding of many human transcription factors”
# Target: ZNF721 full-length (Homo sapiens, UniProt Q8TF20-2 1-923)
# Experiment: HT-SELEX; 20 mM HEPES pH 7, 140 mM KCl, 5 mM NaCl, 1 mM K2HPO4, 2 mM MgSO4, 100 uM EGTA, ZnSO4, 0.1% Tween20; room temperature, 1 h; high values mean tight binding
# Details: protein: ivt; tags: eGFP (N-terminal); dsDNA, one strand shown
# In short: (§1)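 In HEPES/KCl low-stringency buffer with Tween20, a bead-immobilised tagged transcription factor (full-length or DNA-binding-domain fragment, from HEK293 lysate or cell-free extract) was incubated with a randomized 40-base DNA library for 1 h at room temperature. DNA retained after washing was heat-eluted, amplified by PCR over successive cycles and Illumina-sequenced, giving ~3 million 60 bp reads per sample. The reported binding signal, a relative k-mer count in those selected reads, rises with tighter binding.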
# Chain of ZNF721 full-length (Q8TF20 other isoform, or with tags, fused parts or gaps): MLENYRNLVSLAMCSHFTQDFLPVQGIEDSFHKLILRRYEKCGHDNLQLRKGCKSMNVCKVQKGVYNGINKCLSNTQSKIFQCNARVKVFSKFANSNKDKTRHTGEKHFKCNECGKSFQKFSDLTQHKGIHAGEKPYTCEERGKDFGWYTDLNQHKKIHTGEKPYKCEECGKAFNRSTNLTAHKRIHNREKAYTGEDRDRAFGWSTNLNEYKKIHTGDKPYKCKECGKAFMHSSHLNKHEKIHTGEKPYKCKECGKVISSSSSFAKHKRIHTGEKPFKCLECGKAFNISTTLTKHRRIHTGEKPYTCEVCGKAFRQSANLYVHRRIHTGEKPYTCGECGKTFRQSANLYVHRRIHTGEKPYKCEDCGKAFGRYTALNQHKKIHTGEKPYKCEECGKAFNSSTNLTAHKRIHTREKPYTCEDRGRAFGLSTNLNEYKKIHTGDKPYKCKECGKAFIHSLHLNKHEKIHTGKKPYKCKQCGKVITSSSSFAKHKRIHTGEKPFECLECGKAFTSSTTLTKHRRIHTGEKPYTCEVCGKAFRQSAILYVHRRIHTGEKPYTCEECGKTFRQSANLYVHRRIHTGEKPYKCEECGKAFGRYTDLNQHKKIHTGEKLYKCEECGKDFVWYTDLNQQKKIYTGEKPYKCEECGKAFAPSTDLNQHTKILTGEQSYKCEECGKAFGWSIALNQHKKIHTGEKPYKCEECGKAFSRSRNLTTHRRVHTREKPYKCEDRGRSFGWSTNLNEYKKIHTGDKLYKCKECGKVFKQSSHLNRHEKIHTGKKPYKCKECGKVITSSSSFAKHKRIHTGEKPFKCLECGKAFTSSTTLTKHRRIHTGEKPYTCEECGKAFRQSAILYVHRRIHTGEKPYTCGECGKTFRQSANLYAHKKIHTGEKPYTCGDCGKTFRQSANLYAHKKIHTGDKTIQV
row,Sequence,binding signal
1,CCCCGCGCCC,0.138 relative 10-mer count
2,GGGTGGGGGA,0.208 relative 10-mer count
3,CACCTCCCCA,0.115 relative 10-mer count
4,CCCCCGCCCC,0.312 relative 10-mer count
5,CCCACCCTCA,0.114 relative 10-mer count
6,CCCACCCCAC,0.354 relative 10-mer count
7,CAAAAAAAGC,0.202 relative 10-mer count
8,CCCCCTACCC,0.155 relative 10-mer count
9,AAAGCAGCCC,0.134 relative 10-mer count
10,CCCCTCTCCC,0.107 relative 10-mer count
11,CCCAACCCAC,0.149 relative 10-mer count
12,CCCGACCCCC,0.178 relative 10-mer count
13,CCACCCGCCC,0.235 relative 10-mer count
14,AGGGGTGGTG,0.139 relative 10-mer count
15,CTCCCACCCC,0.224 relative 10-mer count
16,ACCCCGCCCC,0.188 relative 10-mer count
17,CAGCATACCC,0.596 relative 10-mer count
18,ACACCACCCC,0.128 relative 10-mer count
19,TGGGTATGAA,0.14 relative 10-mer count
20,GGGTGGGTGA,0.104 relative 10-mer count

row,Sequence,binding signal
1,CCCCCGCCCA,0.167 relative 10-mer count
2,AGGGGGGCGG,0.108 relative 10-mer count
3,CCCGCCCCCG,0.13 relative 10-mer count
4,AAACAGCATG,0.284 relative 10-mer count
5,ACAAAAAAAA,0.179 relative 10-mer count
6,AAAAAAGAGT,0.101 relative 10-mer count
7,CCGTCCCCCC,0.15 relative 10-mer count
8,CCACCCCCTC,0.182 relative 10-mer count
9,CACCCCACCA,0.182 relative 10-mer count
10,CCCACCACGC,0.108 relative 10-mer count
11,CCACGCCCCC,0.187 relative 10-mer count
12,CACCACCCTC,0.111 relative 10-mer count
13,ACCCACACCC,0.108 relative 10-mer count
14,AAAAAAGCAT,0.343 relative 10-mer count
15,AGGCAACACT,0.174 relative 10-mer count
16,CCACCGCCCC,0.256 relative 10-mer count
17,ACCCCCAACC,0.12 relative 10-mer count
18,CCCCCTCCGC,0.124 relative 10-mer count
19,CCCCCGCACC,0.146 relative 10-mer count
20,AAGCAGCATG,0.115 relative 10-mer count

# Target: ZNF721 DBD1 (Homo sapiens, UniProt Q8TF20-2 29-461)
# Experiment: as above
# Details: protein: ivt; tags: eGFP (N-terminal); dsDNA, one strand shown
# In short: as §1
# Chain of ZNF721 DBD1 (Q8TF20 17-449): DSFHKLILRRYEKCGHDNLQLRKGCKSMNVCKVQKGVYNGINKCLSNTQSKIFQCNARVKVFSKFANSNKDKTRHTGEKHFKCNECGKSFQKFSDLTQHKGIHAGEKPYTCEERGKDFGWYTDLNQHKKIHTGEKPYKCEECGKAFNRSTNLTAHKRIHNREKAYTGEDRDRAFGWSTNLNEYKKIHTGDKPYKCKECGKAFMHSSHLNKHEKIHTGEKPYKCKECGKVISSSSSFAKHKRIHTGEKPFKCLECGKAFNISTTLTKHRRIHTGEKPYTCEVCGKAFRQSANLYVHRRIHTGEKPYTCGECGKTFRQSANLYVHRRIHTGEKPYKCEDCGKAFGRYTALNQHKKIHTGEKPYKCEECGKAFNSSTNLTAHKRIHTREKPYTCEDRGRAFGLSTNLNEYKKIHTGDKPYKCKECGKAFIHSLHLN
row,Sequence,binding signal
1,CCCCGCGCCC,0.00482 relative 10-mer count
2,GGGTGGGGGA,0.00885 relative 10-mer count
3,CACCTCCCCA,0.00505 relative 10-mer count
4,CCCCCGCCCC,0.0117 relative 10-mer count
5,CCCACCCTCA,0.00573 relative 10-mer count
6,CCCACCCCAC,0.0155 relative 10-mer count
7,CAAAAAAAGC,0.0258 relative 10-mer count
8,CCCCCTACCC,0.0072 relative 10-mer count
9,AAAGCAGCCC,0.00225 relative 10-mer count
10,CCCCTCTCCC,0.00454 relative 10-mer count
11,CCCAACCCAC,0.0056 relative 10-mer count
12,CCCGACCCCC,0.00628 relative 10-mer count
13,CCACCCGCCC,0.00922 relative 10-mer count
14,AGGGGTGGTG,0.00532 relative 10-mer count
15,CTCCCACCCC,0.0128 relative 10-mer count
16,ACCCCGCCCC,0.00569 relative 10-mer count
17,CAGCATACCC,0.00271 relative 10-mer count
18,ACACCACCCC,0.00394 relative 10-mer count
19,TGGGTATGAA,0.192 relative 10-mer count
20,GGGTGGGTGA,0.00505 relative 10-mer count

row,Sequence,binding signal
1,CCCCCGCCCA,0.00638 relative 10-mer count
2,AGGGGGGCGG,0.00417 relative 10-mer count
3,CCCGCCCCCG,0.00482 relative 10-mer count
4,AAACAGCATG,0.00101 relative 10-mer count
5,ACAAAAAAAA,0.0167 relative 10-mer count
6,AAAAAAGAGT,0.00665 relative 10-mer count
7,CCGTCCCCCC,0.00693 relative 10-mer count
8,CCACCCCCTC,0.00982 relative 10-mer count
9,CACCCCACCA,0.00725 relative 10-mer count
10,CCCACCACGC,0.00408 relative 10-mer count
11,CCACGCCCCC,0.00605 relative 10-mer count
12,CACCACCCTC,0.00537 relative 10-mer count
13,ACCCACACCC,0.00527 relative 10-mer count
14,AAAAAAGCAT,0.0588 relative 10-mer count
15,AGGCAACACT,0.00697 relative 10-mer count
16,CCACCGCCCC,0.0117 relative 10-mer count
17,ACCCCCAACC,0.00468 relative 10-mer count
18,CCCCCTCCGC,0.00725 relative 10-mer count
19,CCCCCGCACC,0.00527 relative 10-mer count
20,AAGCAGCATG,0.0017 relative 10-mer count

# Target: ZNF721 DBD2 (Homo sapiens, UniProt Q8TF20-2 395-923)
# Experiment: as above
# Details: protein: ivt; tags: eGFP (N-terminal); dsDNA, one strand shown
# In short: as §1
# Chain of ZNF721 DBD2 (Q8TF20 383-911): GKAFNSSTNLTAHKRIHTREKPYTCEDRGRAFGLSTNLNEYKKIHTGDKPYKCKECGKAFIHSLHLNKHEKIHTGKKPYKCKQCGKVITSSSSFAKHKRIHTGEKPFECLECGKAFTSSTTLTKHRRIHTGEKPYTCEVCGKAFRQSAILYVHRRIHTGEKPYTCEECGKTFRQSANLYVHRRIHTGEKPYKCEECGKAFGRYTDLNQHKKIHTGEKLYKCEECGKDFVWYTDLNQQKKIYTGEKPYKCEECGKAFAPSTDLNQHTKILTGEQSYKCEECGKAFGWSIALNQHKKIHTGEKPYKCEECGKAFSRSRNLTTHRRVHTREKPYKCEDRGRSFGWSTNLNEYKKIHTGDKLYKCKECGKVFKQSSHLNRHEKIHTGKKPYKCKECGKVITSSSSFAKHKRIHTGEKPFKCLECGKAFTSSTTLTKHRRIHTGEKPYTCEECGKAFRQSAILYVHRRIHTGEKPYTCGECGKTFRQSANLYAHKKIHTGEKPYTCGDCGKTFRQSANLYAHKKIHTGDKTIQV
row,Sequence,binding signal
1,CCCCGCGCCC,0.00228 relative 10-mer count
2,GGGTGGGGGA,0.00443 relative 10-mer count
3,CACCTCCCCA,0.00348 relative 10-mer count
4,CCCCCGCCCC,0.00372 relative 10-mer count
5,CCCACCCTCA,0.00971 relative 10-mer count
6,CCCACCCCAC,0.00863 relative 10-mer count
7,CAAAAAAAGC,0.0675 relative 10-mer count
8,CCCCCTACCC,0.003 relative 10-mer count
9,AAAGCAGCCC,0.133 relative 10-mer count
10,CCCCTCTCCC,0.00204 relative 10-mer count
11,CCCAACCCAC,0.00515 relative 10-mer count
12,CCCGACCCCC,0.00144 relative 10-mer count
13,CCACCCGCCC,0.00443 relative 10-mer count
14,AGGGGTGGTG,0.00407 relative 10-mer count
15,CTCCCACCCC,0.00455 relative 10-mer count
16,ACCCCGCCCC,0.00192 relative 10-mer count
17,CAGCATACCC,0.909 relative 10-mer count
18,ACACCACCCC,0.00276 relative 10-mer count
19,TGGGTATGAA,0.00108 relative 10-mer count
20,GGGTGGGTGA,0.0012 relative 10-mer count

row,Sequence,binding signal
1,CCCCCGCCCA,0.00192 relative 10-mer count
2,AGGGGGGCGG,0.0012 relative 10-mer count
3,CCCGCCCCCG,0.00144 relative 10-mer count
4,AAACAGCATG,0.345 relative 10-mer count
5,ACAAAAAAAA,0.0899 relative 10-mer count
6,AAAAAAGAGT,0.0674 relative 10-mer count
7,CCGTCCCCCC,0.00192 relative 10-mer count
8,CCACCCCCTC,0.00312 relative 10-mer count
9,CACCCCACCA,0.00587 relative 10-mer count
10,CCCACCACGC,0.00539 relative 10-mer count
11,CCACGCCCCC,0.0024 relative 10-mer count
12,CACCACCCTC,0.00419 relative 10-mer count
13,ACCCACACCC,0.00527 relative 10-mer count
14,AAAAAAGCAT,0.067 relative 10-mer count
15,AGGCAACACT,0.391 relative 10-mer count
16,CCACCGCCCC,0.00455 relative 10-mer count
17,ACCCCCAACC,0.00479 relative 10-mer count
18,CCCCCTCCGC,0.00372 relative 10-mer count
19,CCCCCGCACC,0.00419 relative 10-mer count
20,AAGCAGCATG,0.137 relative 10-mer count
